# From paper PMC5540273 (PLoS ONE, 2017)
# Experiments:
# Conditions in all cases: concentration: 1 μM,replicates: in singlicate; n = 1
# PIP5K1A = system: PIP5K1A
# PIP5K1C = system: PIP5K1C
# PIP5K2B = system: PIP5K2B
# PIP5K2C = system: T1, PIP5K2C
# T1 construct: gene PIP4K2C
# PKAC-alpha = system: T2, PKAC-alpha
# T2 construct: gene PRKACA
# PKAC-beta = system: T3, PKAC-beta
# T3 construct: gene PRKACB
# PKMYT1 = system: PKMYT1
# PKN1 = system: PKN1
# PKN2 = system: PKN2
# PLK1 = system: PLK1
# 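Further: KINOMEscan kinase panel screen.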
SMILES,%Inh (PIP5K1A),%Inh (PIP5K1C),%Inh (PIP5K2B),%Inh (PIP5K2C),%Inh (PKAC-alpha),%Inh (PKAC-beta),%Inh (PKMYT1),%Inh (PKN1),%Inh (PKN2),%Inh (PLK1)
Cc1n[nH]c2cc(Nc3ccnc(Nc4cccc(CN5CCOCC5)c4)n3)ccc12 [GW682569],57%,70%,33%,71%,0%,0%,0%,46%,0%,0%
Cc1nnc(-c2ccc3occ(-c4ccc(S(C)=O)cc4)c3n2)o1 (centres unmarked),9%,10%,0%,43%,0%,0%,64%,0%,0%,0%
C[C@@H](Oc1cc(-n2cnc3cc(-c4cnn(C)c4)ccc32)sc1C(N)=O)c1ccccc1Cl [GSK580432],0%,38%,37%,3%,2%,0%,15%,0%,72%,–
CCNCC(Cc1ccccc1)NC(=O)c1cc(Br)c(-c2ccnc3[nH]ccc23)s1.Cl.Cl (centres unmarked) [GSK1383280],55%,38%,16%,36%,99.4%,99.3%,0%,39%,58%,0%
NC(=O)c1ccc(-c2cc3ncnc(SCC(=O)O)c3s2)cc1,0%,93%,6%,72%,0%,0%,0%,0%,4%,0%
Cn1ccc2ncnc(Oc3ccc(NC(=O)Nc4cc(C(C)(C)C)on4)c(Cl)c3)c21,14%,0%,38%,0%,0%,0%,0%,0%,0%,0%
Cn1ccc2ncnc(Oc3ccc(NC(=O)Nc4cccc(C(F)(F)F)c4)c(F)c3)c21,0%,17%,0%,0%,0%,34%,2%,0%,16%,0%
COC(=O)c1cccc(NC(=O)NC2CCN(c3ccnc(Nc4cc(OC)c(OC)c(OC)c4)n3)C2)c1 (centres unmarked) [GSK1379767],22%,64%,10%,90.7%,0%,0%,6%,7%,0%,8%
O=C(Nc1cccc(Oc2ccc3nccn3n2)c1)Nc1cccc(C(F)(F)F)c1,6%,37%,14%,35%,66%,63%,0%,0%,31%,38%
COc1cccc(C2=C(Nc3cccc(Cl)c3)C(=O)NC2=O)c1 [SB-341556],0%,23%,0%,28%,0%,0%,0%,5%,0%,0%
Cl.Nc1n[nH]c2cc(-c3ccccn3)ccc12 [GSK2189892],0%,25%,7%,7%,0%,0%,0%,10%,0%,0%
CN(c1cccc(CNc2nc(Nc3ccc4c(c3)CC(=O)N4)ncc2C(F)(F)F)c1)S(C)(=O)=O,45%,45%,90.9%,46%,0%,0%,5%,77%,19%,0%
Nc1nccc(-c2ccc3c(N)n[nH]c3c2)n1 [GSK1034945],0%,29%,48%,10%,12%,0%,8%,0%,9%,0%
Cc1ccc(CC(=O)N2CCc3cc(-c4cn(C)c5ncnc(N)c45)ccc32)cc1 [GSK2634758],33%,57%,32%,17%,0%,0%,4%,0%,16%,7%
CN1CCN(CCCNc2nccc(-c3c(-c4ccc(F)cc4)nn4cc(C(N)=O)ccc34)n2)CC1 [GW622475],0%,50%,12%,29%,6%,1%,9%,13%,0%,0%
Cc1ccn2nc(-c3ccc(F)cc3)c(-c3ccncc3)c2c1.Cl [GW457859],54%,81%,15%,26%,29%,13%,0%,0%,0%,0%
CS(=O)c1ccc(-c2coc3ccc(-c4n[nH]c(=O)o4)cc23)cc1 (centres unmarked),0%,68%,20%,79%,0%,23%,8%,8%,12%,6%

SMILES,%Inh (PIP5K1A),%Inh (PIP5K1C),%Inh (PIP5K2B),%Inh (PIP5K2C),%Inh (PKAC-alpha),%Inh (PKAC-beta),%Inh (PKMYT1),%Inh (PKN1),%Inh (PKN2),%Inh (PLK1)
O=C(Nc1ccc(Oc2ccc3nc(NC(=O)C4CC4)cn3n2)c(F)c1)c1cccn(-c2ccccc2)c1=O,1%,22%,22%,76%,0%,56%,0%,0%,48%,0%
CN1CCN(CCNc2nc3cc(Oc4ccc(NC(=O)Nc5cc(C(F)(F)F)ccc5F)cc4)ccc3[nH]2)CC1.Cl.Cl [GW768504],20%,0%,0%,0%,0%,2%,0%,0%,8%,0%
CCN1CCN(CCCC(=O)Nc2n[nH]c3nc(-c4ccc(O)cc4)c(Br)cc23)CC1 [SB-731579],12%,30%,0%,24%,0%,0%,0%,0%,6%,0%
Cc1cccc(-c2nc(Nc3ccncc3)c3sccc3n2)n1 [GW869641],4%,61%,3%,45%,25%,38%,3%,1%,12%,33%
N#Cc1cccc(C(=O)NC2CCN(c3ccnc(Nc4ccc(F)cc4)n3)C2)c1 (centres unmarked) [GSK1379708],0%,37%,0%,21%,9%,0%,0%,14%,0%,0%
O=C(Nc1n[nH]c2cc(-c3ccco3)ccc12)C1CC1 [SB-737447],45%,12%,27%,0%,0%,0%,0%,0%,12%,0%
O=c1[nH]cc(-c2ccc(O)cc2)c2sc(-c3ccncc3)cc12 [GSK1033723],0%,65%,19%,27%,0%,0%,8%,0%,0%,13%
Cc1ccc(C(=O)Nc2ccc(Oc3ccc4nc(NC(=O)C5CC5)cn4c3)c(F)c2)c(=O)n1-c1ccccc1,26%,44%,34%,77%,0%,26%,0%,0%,0%,2%
OCCn1cc(-c2cnc3nnn(Cc4ccc5ncccc5c4)c3n2)cn1,1%,3%,0%,0%,0%,0%,0%,0%,0%,0%
CN(c1ccccc1CNc1nc(Nc2ccc3c(c2)CC(=O)N3)ncc1C(F)(F)F)S(C)(=O)=O,32%,0%,19%,9%,77%,63%,0%,85%,66%,0%
COc1ccc(Nc2nccc(N3CCC(NC(=O)c4cccc(C#N)c4)C3)n2)cc1 (centres unmarked) [GSK1379730],4%,35%,0%,23%,12%,9%,0%,37%,0%,0%
C[C@@H]1CNc2c(sc3ccc4nc(-c5ccncc5)ccc4c23)C(=O)N1,30%,11%,0%,0%,0%,27%,7%,7%,15%,0%
COc1cc(Nc2nccc(N3CCC(NC(=O)c4cccc(C#N)c4)C3)n2)cc(OC)c1OC (centres unmarked) [GSK1379751],0%,47%,0%,94.5%,0%,0%,0%,0%,0%,0%
NC(=O)Nc1sc(-c2ccc(F)cc2)cc1C(N)=O [GW789449],93.9%,65%,87%,28%,0%,26%,0%,7%,54%,37%
Cl.c1ccc(Oc2ccc(Nc3ccnc4cc(-c5ccc(CN6CCNCC6)o5)ccc34)cc2)nc1 [GW567142],0%,34%,0%,23%,0%,0%,0%,10%,0%,22%
O=C(Nc1ccccc1)c1cccc(Oc2ccc3nccn3n2)c1,0%,23%,15%,14%,5%,0%,0%,26%,29%,36%
